Test results taken from PubChem BioAssay AID1159580 (chemical genetic matrix, 2015).
In all, about 5,500 compounds went through this assay and about 2,000 (36%) were called active. Not shown: some 18% with an inconclusive outcome. The list shows a part of the results. Values without a mark were called inactive. No stated cut-off is given here; in the data, active means normalized growth mostly below about 0.91 (no sharp cut-off); inconclusive means no clear call, values can overlap the other calls; inactive means mostly above about 0.92.

Test: chemical genetic growth profiling, strain panel (AID 1159580);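 further: tested at 20 µM; growth read once vehicle control cultures reached saturation at 30 °C; 1 = growth at the plate median or of vehicle wells; lower values mean less growth of the strain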
Details: S. cerevisiae deletion strains, growth OD

## O=C1c2ccc(O)c(O)c2C(=O)c2c(O)ccc(O)c21
Locus YAL021C, strain ccr4, active compounds read low
  normalized growth: 0.241 (active)
Locus YAL026C, strain drs2, active compounds read low
  normalized growth: 0.376 (active)
Locus YAL030W, strain snc1, active compounds read low
  normalized growth: 0.69 (active)
Locus YBL061C, strain skt5, active compounds read low
  normalized growth: 0.548 (active)
Locus YBR009C, strain hhf1, active compounds read low
  normalized growth: 0.667 (active)
Locus YBR021W, strain FUR4, active compounds read low
  normalized growth: 1.01
Locus YBR023C, strain chs3, active compounds read low
  normalized growth: 0.479 (active)
Locus YBR171W, strain sec66, active compounds read low
  normalized growth: 0.753 (active)
Locus YBR229C, strain ROT2, active compounds read low
  normalized growth: 1.01
Locus YBR231C, strain swc5, active compounds read low
  normalized growth: 0.479 (active)
Locus YBR279W, strain paf1, active compounds read low
  normalized growth: 0.838 (active)
Locus YCL011C, strain gbp2, active compounds read low
  normalized growth: 0.67 (active)
Locus YCL016C, strain dcc1, active compounds read low
  normalized growth: 0.695 (active)
Locus YCL029C, strain bik1, active compounds read low
  normalized growth: 1
Locus YCL069W, strain vba3, active compounds read low
  normalized growth: 0.751 (active)
Locus YCR088W, strain abp1, active compounds read low
  normalized growth: 0.781 (active)
Locus YDL005C, strain med2, active compounds read low
  normalized growth: 0.879 (active)
Locus YDL035C, strain GPR1, active compounds read low
  normalized growth: 1.03
Locus YDL040C, strain nat1, active compounds read low
  normalized growth: 0.795 (active)
Locus YDL074C, strain BRE1, active compounds read low
  normalized growth: 1
Locus YDL101C, strain DUN1, active compounds read low
  normalized growth: 1.01
Locus YDL185W, strain tfp1, active compounds read low
  normalized growth: 1.01
Locus YDL192W, strain arf1, active compounds read low
  normalized growth: 0.99
Locus YDR001C, strain nth1, active compounds read low
  normalized growth: 0.787 (active)
Locus YDR069C, strain doa4, active compounds read low
  normalized growth: 0.399 (active)
Locus YDR101C, strain arx1, active compounds read low
  normalized growth: 1.01
Locus YDR137W, strain rgp1, active compounds read low
  normalized growth: 0.255 (active)
Locus YDR159W, strain sac3, active compounds read low
  normalized growth: 0.789 (active)
Locus YDR162C, strain NBP2, active compounds read low
  normalized growth: 1.03
Locus YDR195W, strain ref2
  normalized growth: 0.873
Locus YDR297W, strain sur2, active compounds read low
  normalized growth: 0.697 (active)
Locus YDR318W, strain mcm21, active compounds read low
  normalized growth: 0.992
Locus YDR334W, strain swr1, active compounds read low
  normalized growth: 0.424 (active)
Locus YDR335W, strain msn5, active compounds read low
  normalized growth: 0.737 (active)
Locus YDR388W, active compounds read low
  normalized growth: 0.997
Locus YDR392W, strain spt3, active compounds read low
  normalized growth: 0.567 (active)
Locus YDR502C, strain sam2, active compounds read low
  normalized growth: 0.991
Locus YEL003W, strain gim4, active compounds read low
  normalized growth: 0.675 (active)
Locus YEL037C, strain rad23, active compounds read low
  normalized growth: 0.734 (active)
Locus YEL061C, strain CIN8 (second series), active compounds read low
  normalized growth: 0.814 (active)
Locus YEL061C, strain CIN8, active compounds read low
  normalized growth: 1
Locus YER015W, strain faa2, active compounds read low
  normalized growth: 0.493 (active)
Locus YER016W, strain bim1, active compounds read low
  normalized growth: 0.705 (active)
Locus YER110C, active compounds read low
  normalized growth: 0.991
Locus YER111C, strain swi4, active compounds read low
  normalized growth: 0.708 (active)
Locus YER155C, strain BEM2 (second series), active compounds read low
  normalized growth: 0.696 (active)
Locus YER155C, strain BEM2, active compounds read low
  normalized growth: 1
Locus YER167W, strain BCK2, active compounds read low
  normalized growth: 1.02
Locus YFR010W, strain ubp6, active compounds read low
  normalized growth: 0.539 (active)
Locus YGL078C, strain dbp3, active compounds read low
  normalized growth: 0.982
Locus YGL086W, strain mad1, active compounds read low
  normalized growth: 0.989
Locus YGL167C, strain pmr1, active compounds read low
  normalized growth: 0.814 (active)
Locus YGL173C, strain kem1, active compounds read low
  normalized growth: 0.286 (active)
Locus YGL227W, strain vid30, active compounds read low
  normalized growth: 0.83 (active)
Locus YGL240W, strain doc1, active compounds read low
  normalized growth: 0.667 (active)
Locus YGL248W, strain PDE1, active compounds read low
  normalized growth: 1
Locus YGL253W, strain hxk2, active compounds read low
  normalized growth: 0.638 (active)
Locus YGR078C, strain PAC10, active compounds read low
  normalized growth: 1.01
Locus YGR135W, strain pre9, active compounds read low
  normalized growth: 0.991
Locus YGR252W, strain gcn5, active compounds read low
  normalized growth: 0.977
Locus YHR013C, strain ard1, active compounds read low
  normalized growth: 0.953
Locus YHR027C, strain rpn1, active compounds read low
  normalized growth: 0.401 (active)
Locus YHR030C, strain SLT2, active compounds read low
  normalized growth: 1.01
Locus YHR079C, strain IRE1 (second series), active compounds read low
  normalized growth: 0.991
Locus YHR094C, strain hxt1, active compounds read low
  normalized growth: 0.995
Locus YHR129C, strain ARP1, active compounds read low
  normalized growth: 1.01
Locus YHR142W, strain chs7, active compounds read low
  normalized growth: 0.451 (active)
Locus YHR200W, strain rpn10, active compounds read low
  normalized growth: 0.998
Locus YIL066C, strain RNR3, active compounds read low
  normalized growth: 1.03
Locus YIL073C, strain SPO22, active compounds read low
  normalized growth: 1.01
Locus YIL125W, strain kgd1, active compounds read low
  normalized growth: 0.992
Locus YIR030C, strain dcg1, active compounds read low
  normalized growth: 0.988
Locus YJL092W, strain hpr5, active compounds read low
  normalized growth: 0.774 (active)
Locus YJL095W, strain BCK1 (second series), active compounds read low
  normalized growth: 0.236 (active)
Locus YJL095W, strain BCK1, active compounds read low
  normalized growth: 0.998
Locus YJL115W, strain asf1, active compounds read low
  normalized growth: 0.816 (active)
Locus YJL129C, strain trk1, active compounds read low
  normalized growth: 0.52 (active)
Locus YJL134W, strain LCB3, active compounds read low
  normalized growth: 1.01
Locus YJL154C, strain vps35, active compounds read low
  normalized growth: 0.782 (active)
Locus YJL164C, strain tpk1, active compounds read low
  normalized growth: 0.545 (active)
Locus YJL166W, strain qcr8, active compounds read low
  normalized growth: 0.596 (active)
Locus YJL168C, strain set2, active compounds read low
  normalized growth: 0.988
Locus YJL187C, strain SWE1 (second series), active compounds read low
  normalized growth: 1.01
Locus YJR043C, strain POL32, active compounds read low
  normalized growth: 1.03
Locus YKL009W, strain mrt4, active compounds read low
  normalized growth: 0.978
Locus YKL068W, active compounds read low
  normalized growth: 0.992
Locus YKL085W, strain MDH1 (second series), active compounds read low
  normalized growth: 0.99
Locus YKL085W, strain MDH1, active compounds read low
  normalized growth: 0.99
Locus YKL160W, strain elf1, active compounds read low
  normalized growth: 0.869 (active)
Locus YKL190W, strain CNB1, active compounds read low
  normalized growth: 1.01
Locus YKR001C, strain vps1, active compounds read low
  normalized growth: 0.985
Locus YKR026C, strain gcn3, active compounds read low
  normalized growth: 0.81 (active)
Locus YKR091W, strain srl3, active compounds read low
  normalized growth: 0.757 (active)
Locus YLL001W, strain dnm1, active compounds read low
  normalized growth: 0.722 (active)
Locus YLL026W, active compounds read low
  normalized growth: 0.758 (active)
Locus YLL041C, strain sdh2, active compounds read low
  normalized growth: 0.765 (active)
Locus YLR027C, strain aat2, active compounds read low
  normalized growth: 0.751 (active)
Locus YLR039C, strain RIC1, active compounds read low
  normalized growth: 1.03
Locus YLR058C, strain SHM2, active compounds read low
  normalized growth: 1.01
Locus YLR102C, strain apc9, active compounds read low
  normalized growth: 0.991
Locus YLR221C, strain rsa3, active compounds read low
  normalized growth: 0.668 (active)
Locus YLR258W, strain gsy2, active compounds read low
  normalized growth: 0.685 (active)
Locus YLR262C, strain YPT6 (second series), active compounds read low
  normalized growth: 0.185 (active)
Locus YLR262C, strain YPT6, active compounds read low
  normalized growth: 1.09
Locus YLR268W, strain sec22, active compounds read low
  normalized growth: 1.01
Locus YLR320W, strain mms22, active compounds read low
  normalized growth: 0.515 (active)
Locus YLR330W, strain CHS5, active compounds read low
  normalized growth: 1.01
Locus YLR342W, strain FKS1 (second series), active compounds read low
  normalized growth: 1.02
Locus YLR342W, strain FKS1, active compounds read low
  normalized growth: 0.532 (active)
Locus YLR357W, strain rsc2, active compounds read low
  normalized growth: 0.563 (active)
Locus YLR370C, strain arc18, active compounds read low
  normalized growth: 0.577 (active)
Locus YLR371W, strain rom2, active compounds read low
  normalized growth: 0.986
Locus YLR384C, strain iki3, active compounds read low
  normalized growth: 0.731 (active)
Locus YLR418C, strain cdc73, active compounds read low
  normalized growth: 0.978
Locus YML016C, strain PPZ1, active compounds read low
  normalized growth: 1.01
Locus YML032C, strain rad52, active compounds read low
  normalized growth: 1.01
Locus YML120C, strain ndi1, active compounds read low
  normalized growth: 0.768 (active)
Locus YML124C, strain tub3, active compounds read low
  normalized growth: 0.988
Locus YMR058W, strain fet3, active compounds read low
  normalized growth: 0.459 (active)
Locus YMR078C, strain ctf18, active compounds read low
  normalized growth: 0.996
Locus YMR125W, strain sto1, active compounds read low
  normalized growth: 0.803 (active)
Locus YMR129W, active compounds read low
  normalized growth: 0.756 (active)
Locus YMR205C, strain PFK2, active compounds read low
  normalized growth: 0.522 (active)
Locus YMR223W, strain ubp8, active compounds read low
  normalized growth: 0.998
Locus YMR231W, strain pep5, active compounds read low
  normalized growth: 0.641 (active)
Locus YMR307W, strain GAS1, active compounds read low
  normalized growth: 1.07
Locus YNL067W, strain RPL9B, active compounds read low
  normalized growth: 0.997
Locus YNL071W, strain lat1, active compounds read low
  normalized growth: 0.748 (active)
Locus YNL128W, strain TEP1, active compounds read low
  normalized growth: 1.01
Locus YNL153C, strain GIM3, active compounds read low
  normalized growth: 0.998
Locus YNL209W, strain ssb2, active compounds read low
  normalized growth: 0.29 (active)
Locus YNL233W, strain BNI4, active compounds read low
  normalized growth: 1.01
Locus YNL248C, strain rpa49, active compounds read low
  normalized growth: 0.66 (active)
Locus YNL250W, strain rad50, active compounds read low
  normalized growth: 0.998
Locus YNL271C, strain bni1, active compounds read low
  normalized growth: 0.994
Locus YNL298W, strain CLA4, active compounds read low
  normalized growth: 0.994
Locus YNL307C, strain MCK1, active compounds read low
  normalized growth: 0.994
Locus YNL322C, strain KRE1 (second series), active compounds read low
  normalized growth: 0.812 (active)
Locus YNR049C, strain mso1, active compounds read low
  normalized growth: 0.785 (active)
Locus YNR052C, strain pop2, active compounds read low
  normalized growth: 0.993
Locus YOL012C, strain htz1
  normalized growth: 0.902
Locus YOL147C, strain pex11, active compounds read low
  normalized growth: 0.998
Locus YOR001W, strain rrp6, active compounds read low
  normalized growth: 0.683 (active)
Locus YOR061W, strain CKA2, active compounds read low
  normalized growth: 1.02
Locus YOR069W, strain VPS5, active compounds read low
  normalized growth: 1.01
Locus YOR070C, strain gyp1, active compounds read low
  normalized growth: 0.71 (active)
Locus YOR080W, strain dia2, active compounds read low
  normalized growth: 0.759 (active)
Locus YOR083W, strain WHI5, active compounds read low
  normalized growth: 0.57 (active)
Locus YOR106W, strain vam3, active compounds read low
  normalized growth: 0.307 (active)
Locus YOR136W, strain idh2, active compounds read low
  normalized growth: 1.02
Locus YOR144C, strain elg1, active compounds read low
  normalized growth: 0.991
Locus YOR184W, strain ser1, active compounds read low
  normalized growth: 0.995
Locus YOR265W, strain rbl2, active compounds read low
  normalized growth: 0.683 (active)
Locus YOR270C, strain vph1, active compounds read low
  normalized growth: 0.387 (active)
Locus YOR290C, strain snf2, active compounds read low
  normalized growth: 0.578 (active)
Locus YOR316C, strain cot1, active compounds read low
  normalized growth: 0.996
Locus YPL051W, strain arl3, active compounds read low
  normalized growth: 0.416 (active)
Locus YPL078C, strain atp4, active compounds read low
  normalized growth: 0.76 (active)
Locus YPL106C, strain sse1, active compounds read low
  normalized growth: 0.536 (active)
Locus YPL240C, strain hsp82, active compounds read low
  normalized growth: 0.74 (active)
Locus YPL241C, strain CIN2, active compounds read low
  normalized growth: 1.01
Locus YPR119W, strain clb2, active compounds read low
  normalized growth: 0.989
Locus YPR141C, strain kar3, active compounds read low
  normalized growth: 0.991
Locus YPR163C, strain tif3, active compounds read low
  normalized growth: 1.01
Locus YPR167C, strain met16, active compounds read low
  normalized growth: 0.989
Strain wtn01, active compounds read low
  normalized growth: 1.01
